# Reference: the supplement of paper PMC6555819
# System: VDR:RXRa (NR concentration 270 nM, RXRa partner concentration 90 nM)
# Assay: PBM binding z-score (relative to random genomic background probes); higher = stronger binding; sequences stand for … in GC…GCGATTGACAGCGTAGAATGAAGG
# Protocol: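 Protein-binding microarray (Agilent 4x180K custom design, double-stranded 60-nt probes: 5' GC cap, 34-nt variable region, 24-nt constant primer region; full probe sequence given). Purified or IVT nuclear receptor:RXRα heterodimers (3:1 NR:RXRα, mostly 270:90 nM) or homodimers were incubated for 1 h in PBS with 2% milk and no ligand, then detected with Alexa488 antibodies. Fluorescence from o1-orientation probes (~5 replicates averaged) was converted to z-scores against 500 random hg19 background probes. Variable regions are seed direct-repeat (DR0–DR5) sites, all their single-nucleotide variants and half-site ablations.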
row,Sequence,PBM binding z-score
1,AATACAGGGTCACTGGGCCAGAGTAGGTACGAAT,4.65
2,CCGAGTAGGTTACCAGGGGGCATTCAGTGCGAAT,4.94
3,AGTCAAAGTTCACTAGGCAACGTAAGATTCAGCT,3.13
4,TTACGAAGGTGAAAGGTCGTTGATGCACGCCTTG,3.25
5,CCTAGCAGGCCAATCGGGGTCACTCAAGGCTTGA,5.36
6,CCGAGTAGGTTATGAGGGGGCATTCAGTGCGAAT,5.25
7,TCTAGGAGGACACGAAGGTCAGAGCTTTCCAGAG,2.25
8,CGAACTAGGTCAAAGGACAGAGAAAGGCGACGTA,1.54
9,CGAACTAGCTCAAGGACAGTGAATCTCCGCACGC,-0.322
10,ATATGTAGGTTACGGTCATTCAGAAAGTAGGGAA,1.54
11,TGAATGAGGTGAAAGATCAGGGAACGTGGCGTCG,0.449
12,TCGAGTAGGTTACGTGGGCATTCAGGGATGAAGA,0.00981
13,TCGAGTAGGTTACGGGGGCATTCGGGGATGAAGA,4.16
14,CGAACTAGGCCACCAGGACAGTGAAGAGGTTGGA,-0.817
15,CGCACTAGGTCATTGACAGGACAGTGAATAGTAA,2.36
16,ACTCGGAGGACAAAGGTAAGAGCTACGCCAGTGA,-0.371
17,CTATGTCGGTTAAGGGGGTCATTCAGTTTGAAAG,6.77
18,CGTCCAAGGTCAATGCTAGCTCAGTGAAAGCATT,3.63
19,CGTCCAAGGTCCATGCTAGGTCAGTGAAAGCATT,0.731
20,ATATGTAGGTTTGGGTCATTCAGAAAGTAGGGAA,2.04

row,Sequence,PBM binding z-score
1,ATCGAAAGGTCGTGAGGTGACTATACAGAAAGGC,3.64
2,CGAAGTAGGTCACCAGGACAGTGAAGAGGTTGGA,2.07
3,TCTGCTAGGTCAACGATGGTCAGCGAATCTGCTA,1.66
4,CAAACTAGGTCACCAGGACAGTGAAGAGGTTGGA,2.3
5,CCGAGCAGGTTACGAGGGGGCATTCAGTGCGAAT,5.27
6,TAGCCTAGCTCATTCAGGGGCCAGTATAGAAAGC,-0.541
7,CGTCCAAGGTCACCAGGTCAGTGAAAGCGACGTG,5.3
8,CCGACTGGGGCAACGGTTACCATACTCAGTACGA,-0.409
9,GATACGGGGTCAGCTAGAGGCCAGAGTATGGAAA,5.72
10,CCTACTGGGCCAAGGTCTTTGATCAGTCAAAGCA,-0.509
11,TTACCAAGGTGAAAGGTCATTGATGCACGCCTTG,5.41
12,ATATGTAGGTTAGGTTCATTCAGAAAGTAGGGAA,4.01
13,CAGCCTAGTTCAGGGCCAGTATAGGAGGAACGTT,-0.0838
14,ATATGTAGGTTAGCGGGGGTCATTCAGACTAGGC,6.4
15,CGAACTAGGTCACCAGGATAGTGAAGAGGTTGGA,1.93
16,CAAGCTAGGTCAAGAGGTCAAAGTCCGCTTCCCG,5.9
17,ACTAGCAGGCCAAGAGTCACTCAAGATTAGTCCG,-0.367
18,CCGAGTAGGTGACGAGGGGGCATTCAGTGCGAAT,4.37
19,CTATGTAGGTTAAGAGGGTCATTCAGTTTGAAAG,6.27
20,CCTGCTAGGTCTATGGTCAGCTAAAGCAGCTCGC,-0.536
